# An excerpt weighted towards active compounds, which were near 4.1% of everything screened.
# tim23-1 inh: tim23-1 yeast growth inhibition | S. cerevisiae tim23-1 growth, BacTiter-Glo luminescence, 24 h | inhibition, % at 20 µM | 330,000 compounds, 1.3% hits;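 active means growth inhibition of the mutant yeast at or above 50%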;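 further: temperature-sensitive mutant grown at 25 °C; plate controls were DMSO-treated mutant yeast for no effect and medium wells lacking yeast for full effect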
# TIM10 inh: TIM10 yeast growth inhibition | S. cerevisiae TIM10 strain growth, BacTiter-Glo luminescence, 24 h | inhibition, % at 10 µM | 330,000 compounds, 1.4% hits;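 active means inhibition of 40% or more at the single tested concentration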;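 further: wild-type TIM10 isogenic control strain grown at permissive 25 °C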
# NLRP3 yeast inh: NALP3 inhibition in yeast | AID 2825 | Yeast reconstituted NLRP3/ASC/caspase-1, beta-gal luminescence, 24 h | inhibition, % at 10 µM | 330,000 compounds, 0.39% hits;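 active means inhibition of 50% or more; inactive means inhibition below 50%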;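 further: plate controls were induced DMSO wells for no effect and uninduced yeast grown without galactose for full effect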
# tim10-1 inh: tim10-1 yeast growth inhibition. S. cerevisiae tim10-1 ts strain growth, BacTiter-Glo, 24 h. inhibition, % at 20 µM. 330,000 compounds, 2.2% hits;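 active means inhibition of at least 40%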;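 further: mutant grown at 25 °C; 0% = DMSO wells with yeast and 100% = wells holding no yeast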
# PfHsp90 yeast 2: inhibits growth of yeast expressing Plasmodium falciparum Hsp90 | S. cerevisiae expressing PfHsp90, BacTiter-Glo ATP, 48 h; yeast lacking PDR1 and PDR3 efflux regulators | inhibition, % at 9.4 µM | 310,000 compounds, 0.32% hits | AID 504621;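 active means every replicate shows inhibition above about 80%, whatever the replicate mean, limit read from the data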;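 further: 0% = DMSO neutral controls and 100% = 20 µM radicicol positive controls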
# NALP1 inh: inhibitors of NALP1 inflammasome in yeast; S. cerevisiae NALP1/ASC/caspase-1 growth, X-gal OD620, 72 h; inhibition, % at 10 µM; 280,000 compounds, 0.61% hits; AID 2071; in the data active means inhibition mostly above about 24%, no sharp cut-off; inactive means mostly below about 32%
# tim10-1 conf: confirmation of tim10-1 mutant yeast growth inhibitors; shares compounds with tim10-1 inh; S. cerevisiae tim10-1 ts strain growth, BacTiter-Glo, 24 h; inhibition, % at 20 µM; 7,400 compounds, 56% hits; AID 463213;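 active means inhibition of yeast growth at or above a set limit in either of two repeat tests at 20 µM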;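 further: tim10-1 mutant grown at permissive 25 °C to find synthetic lethal compounds; 0% = DMSO yeast wells and 100% = medium wells without yeast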
# The depositor's hits bear a star; . = no result given.
SMILES,tim23-1 inh,TIM10 inh,NLRP3 yeast inh,tim10-1 inh,PfHsp90 yeast 2,NALP1 inh,tim10-1 conf
Cc1ccc2[nH]c(-c3cccc(F)c3)cc(=O)c2c1,-7,-4,5,-23,-1,23,.
O=C(CCNC(=O)c1ccccc1Cl)Nc1cccc(S(=O)(=O)N2CCOCC2)c1,-18,5,12,3,-7,.,.
Cc1cc(C)n(CC(=O)NNC(=O)c2ccc(OC(F)(F)F)cc2)n1,9,-6,-4,-4,6,.,.
O=c1c(Cl)c(O)c2cccc3c4ccccc4n1c23,20,9,5,16,1,22,.
CCOc1ccc2nc(NCCCNS(=O)(=O)c3ccc(F)cc3)c(C#N)cc2c1,26,6,2,42*,6,.,28
Cc1ccc(/C=C/C(=O)c2c(C)cc(C)[nH]c2=O)cc1,27,31,3,43*,.,-4,38*
CCOc1ccc(N(C(C)C(=O)N2CCCC2)S(C)(=O)=O)cc1 (centres undefined),9,-3,17,-2,-23,10,.
Cc1cc(/C=C2/SC(=S)N(c3cccc(C(F)(F)F)c3)C2=O)c(C)n1-c1cccnc1,27,30,3,50*,2,.,25
COCC(=O)Nc1sc2c(c1C(=O)OC)C(C(=O)OC)CC2 (centres undefined),14,-6,11,43*,-34,-5,7
CC1(C)Cc2ccccc2/C(=C/C(=O)N2CCCCCC2)N1,32,37,-8,42*,45,-1,40*
CCCCN(CC)CCCNC(=O)c1cc2cc3ccc(C)cc3nc2o1,23,32,8,25,-30,18,.
CCOC(=O)C1CCCCN1Cc1cccc(F)c1 (centres undefined),7,7,8,1,-6,49,.
O=C(CCN1CCc2ccccc2CC1)c1ccc2c(c1)OCCO2,14,24,-8,79*,-15,-13,22
O=C(NCc1ccccc1)c1ccc(-c2ccccc2F)o1,47,24,26,42*,-38,3,36*
O=C(/C=C/c1cccs1)N1CCOCC1,-3,-2,-7,-9,13,11,.
O=[N+]([O-])c1ccc(Cl)c(C2Nc3cccc4cccc(c34)N2)c1,-14,22,14,22,-29,13,.
Cc1ccc(NCCCn2ccc(NC(=O)OCc3ccccc3)nc2=O)cc1C,.,.,.,.,2,.,.
CCc1ccc(/C=C2\Oc3cc(OC(=O)N4CCOCC4)ccc3C2=O)cc1,27,29,15,50*,49,37,18
O=C(Nc1cccc(S(=O)(=O)N2CCCCCC2)c1)c1ccc(Cl)nc1,10,-37,-1,-13,.,.,.
O=C1c2ccccc2NC(c2c(Cl)cccc2Cl)N1Cc1ccccc1 (centres undefined),43,27,-25,40*,-20,-4,26
Cc1ccc(NS(=O)(=O)c2ccc(-c3coc(C)n3)cc2)c(Br)c1,50,26,19,57*,7,0,17
O=S(=O)(Nc1cccc2ccccc12)c1cccs1,24,23,-17,29,6,-3,.
Cc1cccn2cc(CSc3nnc(Nc4ccc(C(C)C)cc4)s3)nc12,16,17,16,45*,2,18,28
S=c1[nH]nc(C2CCCCC2)n1/N=C/c1ccncc1,-3,-11,14,12,18,-10,.
O=C(O)c1cc(Cl)c(Cl)cc1C(=O)N(Cc1ccccc1)Cc1ccccc1,16,8,6,17,10,14,.
SMILES,tim23-1 inh,TIM10 inh,NLRP3 yeast inh,tim10-1 inh,PfHsp90 yeast 2,NALP1 inh,tim10-1 conf
Cc1cc(C)n(-c2nc(C)nc3sc4c(c23)CCC(C)C4)n1 (centres undefined),47,27,1,42*,11,-6,29
COc1ccc(CCNC(=O)c2cccc(NS(=O)(=O)c3ccccc3F)c2)cc1OC,21,13,18,13,-26,-5,.
Cc1cc(N2CCN(c3ccccc3Cl)CC2)n2cc(-c3ccccc3)nc2n1,46,38,-14,42*,6,.,49*
CC(=O)N1CC(C)Oc2ccc(S(=O)(=O)NC(CC(=O)O)c3ccccc3)cc21 (centres undefined),6,-5,8,19,20,20,.
CCOC(=O)c1c(NC(=O)CSc2nnc(-c3ccco3)o2)sc(C)c1C,24,22,18,42*,-13,4,17
CN(C)C(CNC(=O)c1cccc(S(=O)(=O)NCc2ccccc2)c1)c1ccccc1 (centres undefined),1,-11,0,-1,.,.,.
O=C(c1cc2c(s1)CCCCC2)N1CCN(c2ncccn2)CC1,36,18,21,45*,32,-1,29
COc1ccccc1CNC(=O)CCCn1nc(C)c2c(C)n(-c3ccccc3)nc2c1=O,31,6,5,35,16,-9,.
CCOc1cc(/C=N/N=C/c2ccc(O)c(OCC)c2)ccc1O,4,12,-28,14,-5,23,.
COC(=O)c1cc(S(=O)(=O)N2CCN(C(=O)c3ccco3)CC2)cn1C,10,8,11,26,19,23,.
COc1cccc(CNC(=O)CCCn2nc(C)c3c(C)n(-c4ccc(C)cc4)nc3c2=O)c1OC,32,16,-3,45*,-3,17,14
CCOc1ccc(OCC)c(NC(=O)CN2CCN(c3cccc(C)c3)CC2)c1,25,24,13,46*,-10,-41,29
Nc1ccc2nc(SCC(=O)N3CCN(c4ccccc4)CC3)sc2c1,-9,-3,18,-7,-51,.,.
FC(F)(F)c1ccc(NC(=S)NC2CCCCC2)cc1,36,36,39,43*,-4,0,38*
CC1=NN(C(N)=S)C(=O)C1N=Nc1c(C)cc(C)cc1C (centres undefined),7,37,33,45*,-32,1,26
CCC(C(=O)N1CCOCC1)n1nc(C)c2sc3ccccc3c2c1=O (centres undefined),-6,-2,14,-5,-24,-1,.
CCCCn1c(N)c(N(CC)C(=O)C2=NN(c3ccccc3)C(=O)CC2)c(=O)[nH]c1=O,20,13,-2,13,3,.,.
CCOC(=O)/C=C/C(=O)OCC(=O)Nc1ccc(C)cc1,34,29,-13,41*,17,-15,37*
CCCOc1ccc(N2C(=O)CC(N3CCC(O)(c4cccc(C(F)(F)F)c4)CC3)C2=O)cc1 (centres undefined),48,26,12,56*,3,-2,47*
